About 3,600 (5.5%) of roughly 65,000 compounds were called active.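 The calls were made as follows: active = at 10 µM, mean starting fluorescence two-fold or more over control wells; inactive = the rest.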 Shown is part of a subset that was picked to be rich in actives.

This assay can be described thus: intrinsic fluorescence of library compounds, ex339/em460 – biochemical, MLSMR library, data from DPM-DC assay, artefact control, profiling panel (AID 709).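 Also: signal is the first read of a kinetic run.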 To be noted: compound autofluorescence, ex339/em460 nm, NADH buffer; at 10 µM; hits give high values; 1 = no-compound wells, NADH background.
With `C=C(C)Cn1c(SCC(=O)NCc2ccco2)nc2sc3c(c2c1=O)CCC3`, the fluorescence fold increase was 1.09 (inactive). In the case of `COc1ccc(-c2[nH]nc3c2C(c2ccncc2)C(C#N)=C(N)O3)cc1` (stereo not given), the fluorescence fold increase is 1.04 (inactive). With `CCOC(=O)c1nc(N)sc1C(=O)OCC` the figure was 1.12 (inactive); with `Cc1coc2c(O)cc3c(c12)OC1(N2CCCCC2)C(=O)NCCCC31` (stereo not given), 1.1 (inactive).

`CCN(CC)c1ccc2oc(=O)c(C)nc2c1`: the fluorescence fold increase is 0.59 (inactive). For the molecule `COc1cc(CO)c(C2(CO)CCCC2)cc1OC`, the fluorescence fold increase was 1.08 (inactive).

Consider `Cc1ccc(C)c(S(=O)(=O)n2cnc3ccccc32)c1`, for which the fluorescence fold increase was 1.02 (inactive). On to `COC(=O)C1C(=O)CC(C)(O)C(C(=O)OC)C1c1ccc2c(c1)OCO2` (stereo not given), for which the fluorescence fold increase was 1.09 (inactive).

For `Cc1ccc(C)c(NC(=O)C2CCCN2C(=O)OC(C)(C)C)c1` (stereo not given), the fluorescence fold increase was 1.17 (inactive).

`COc1ccc(-c2c3c(=O)n(C)c(=O)n(C)c3cn2NC(C)=O)cc1`: the fluorescence fold increase is 2.81 (active).

As for `c1ccc(-c2cn3cccnc3n2)cc1`, the fluorescence fold increase was 2.51 (active). As for `Cc1cc(NCc2ccco2)n2c(nc3ccccc32)c1C#N`, the fluorescence fold increase was 2.23 (active). As for `CCC(=O)Nc1ccc(C(=O)Nc2ccc3c(c2)C(=O)N(CC2CCCO2)C3=O)cc1` (stereo not given), the fluorescence fold increase is 1.59 (inactive). On to `Cc1ccc(C(=O)N2CCN(C3CCCCC3)CC2)s1`, for which the fluorescence fold increase is 1.14 (inactive). As to `c1ccc(CSc2nnc(-c3ccco3)n2Cc2ccccc2)cc1`, the fluorescence fold increase was 1.15 (inactive). On to `Cc1ccccc1CSc1nnc(-c2ccccn2)n1N`, for which the fluorescence fold increase is 1.08 (inactive). As to `CCn1c(=N)c(S(=O)(=O)c2ccc(F)cc2)cc2c(=O)n3ccccc3nc21`, the fluorescence fold increase is 3.45 (active). For `CCOC(=O)c1c(NC(=O)c2cccs2)sc(C)c1C`, the fluorescence fold increase was 1.74 (inactive). Take `Cc1cc2cc(CN(Cc3cccs3)Cc3nnnn3CC3CCCO3)c(=O)[nH]c2cc1C` (stereo not given): the fluorescence fold increase was 1.42 (inactive). On to `COc1ccccc1-n1c(CNC(=O)c2ccccc2)nnc1SCC(=O)Nc1nnc(C)s1`, for which the fluorescence fold increase was 1.12 (inactive). `CCCOP(=O)(c1ccc(N(C)C)cc1)C(O)c1cc(OC)c(OC)c(OC)c1` (stereo not given): the fluorescence fold increase is 1.13 (inactive). Regarding `COc1ccccc1N1CCN(C(=O)c2cc3c(-c4ccc(Cl)cc4)nn(C)c3s2)CC1`, the fluorescence fold increase is 1.07 (inactive). For `COC(=O)c1ccc(OC(=O)c2nn(C)cc2Cl)c(OC)c1`, the fluorescence fold increase was 1.11 (inactive).

In the case of `C=CCNC(=O)CSc1nc2sc(C)c(C)c2c(=O)[nH]1`, the fluorescence fold increase was 1 (inactive).

On to `Cc1ccc(NC(=O)c2cc(-c3ccc(C)o3)nc3ccccc23)nc1`, for which the fluorescence fold increase is 2.48 (active). With `Cc1c(C(=O)N2CCOCC2)[nH]c2ccc(OCc3ccccc3)cc12` the figure was 1.13 (inactive); with `Cn1nnc2cc(C(=O)NCCC3=CCCCC3)ccc21`, 1.03 (inactive).

Regarding `Nc1cc(=O)nc(SCc2ccccc2)n1Cc1ccco1`, the fluorescence fold increase was 1.05 (inactive). As to `Cn1c2c(c(=O)n(C)c1=O)C(c1ccc(O)cc1)Nc1ccccc1O2` (stereo not given), the fluorescence fold increase was 1.08 (inactive). `O=S(=O)(NCCNS(=O)(=O)c1ccccc1)c1ccccc1`: the fluorescence fold increase was 1.04 (inactive). With `CC(=O)Nn1cc2c(=O)n(C)c(=O)n(C)c2c1` the figure was 1.03 (inactive).

Consider `CC(NCCO)C(=O)C12CC3CC(CC(C3)C1)C2` (stereo not given), for which the fluorescence fold increase was 1.13 (inactive).

For the molecule `O=C(NCc1ccco1)c1cccn2c(=O)c3cc(Br)ccc3nc12`, the fluorescence fold increase was 2.53 (active). With `COc1ccc(NC(=O)CN2CCN(S(=O)(=O)c3ccc(F)cc3)CC2)cc1Cl` the figure was 1.01 (inactive). With `CCCCc1nccn1CCn1ccnc1CCCC` the figure was 1.03 (inactive). `COc1ccc2oc(C)c(NC(C)=O)c2c1`: the fluorescence fold increase is 1.06 (inactive). Consider `O=c1c2[nH]c3ccc(Cl)cc3c2ncn1Cc1ccccn1`, for which the fluorescence fold increase was 1.12 (inactive).

Consider `COc1ccc2nc(N3CCCC(O)C3)c(C#N)cc2c1` (stereo not given), for which the fluorescence fold increase was 2.58 (active). Regarding `COc1cc(NC(=O)N2CCOCC2)cc(OC)c1`, the fluorescence fold increase is 1.07 (inactive). For `CCCCOC(=O)c1ccc(N2C(=O)CC(N3CCN(C/C=C/c4ccccc4)CC3)C2=O)cc1` (stereo not given), the fluorescence fold increase is 1.12 (inactive). Take `Cc1ccc(C2c3c(oc4ccc(C)cc4c3=O)C(=O)N2CCCN2CCOCC2)cc1` (stereo not given): the fluorescence fold increase is 1.09 (inactive). For `O=C(COc1ccc2c3c(c(=O)oc2c1)CCC3)NC1CCCCC1`, the fluorescence fold increase is 2.13 (active). `CC(=O)O[C@]1(C(C)=O)CC[C@H]2[C@@H]3C=C(C)C4=CC(=O)CC[C@]4(C)[C@H]3CC[C@@]21C`: the fluorescence fold increase was 1 (inactive). On to `O=C(NCc1ccccn1)c1cc2ccccc2oc1=O`, for which the fluorescence fold increase is 1.48 (inactive). As for `O=c1[nH][nH]c(=O)c2cc(N3CCCC3)ccc12`, the fluorescence fold increase was 2.65 (active). As for `Cc1nc(NCc2ccccc2)c(C(N)=O)c2c1COC(C)(C)C2`, the fluorescence fold increase is 1.89 (inactive).

Take `COc1ccc2c(c1OC)C(=O)OC2c1c(O)nc(SC)n(-c2ccccc2)c1=O` (stereo not given): the fluorescence fold increase was 1.06 (inactive).

Turning to `CC1(C)CC(=O)C=C(NCCCN2CCCC2=O)C1`, the fluorescence fold increase was 1.11 (inactive). For the molecule `CCOC(=O)C1CCN(C(=O)c2oc3ccc(S(=O)(=O)N4CCCCCC4)cc3c2C)CC1`, the fluorescence fold increase was 1.08 (inactive). For the molecule `CCN(CC)CCNC(=O)C1c2ccccc2C(=O)N(C)C1c1cn(C)c2ccccc12` (stereo not given), the fluorescence fold increase is 1.07 (inactive). With `Cn1c(=O)[nH]c(=O)c2c1nc(CN1CCN(c3ccccc3F)CC1)n2CCc1ccccc1` the figure was 1.09 (inactive); with `COc1ccc(-c2nc(CS(=O)CC(=O)NCc3ccccn3)c(C)o2)cc1` (stereo not given), 1 (inactive); with `CCc1cc(=O)oc2cc(C)cc(OC(C)C(=O)O)c12` (stereo not given), 3.78 (active).

For the molecule `CCOC(=O)CCc1c(C)c(C#N)c2[nH]c3ccccc3n2c1=O`, the fluorescence fold increase was 2.29 (active). With `Cc1ccc(S(=O)(=O)Nc2ccc3ncccc3c2)cc1` the figure was 1.18 (inactive); with `Cc1ccc2nc(-c3ccccc3)cc(C(=O)O)c2c1`, 1.22 (inactive). With `Cc1cc(C)c2c(n1)nn1c(N3CCOCC3)cc(C)nc21`, the fluorescence fold increase is 2.97 (active).

`CCOc1ccc2nc(N3CCCN(C(=O)Nc4ccccc4C)CC3)c(C#N)cc2c1`: the fluorescence fold increase was 1.7 (inactive). With `CCOC(=O)c1cc2ccccc2nc1C` the figure was 1.08 (inactive); with `O=c1c2ccccc2oc2nc(C3CCCCC3)n(Cc3ccco3)c(=O)c12`, 1.14 (inactive).

With `CC1CN(c2cc(=O)n(Cc3ccc(F)cc3)c(=O)[nH]2)CC(C)O1` (stereo not given), the fluorescence fold increase is 1.08 (inactive). `Cc1cccn2c(=O)c3cc(C(=O)N4COCC4(C)C)n(C)c3nc12`: the fluorescence fold increase was 4.96 (active).

Regarding `COCCn1nnnc1CN1CCC(NC(=O)Nc2cccc(OC)c2)CC1`, the fluorescence fold increase was 1.05 (inactive). Consider `CC(C)C[C@H](NC(=O)[C@@H]1O[C@H]1C(=O)O)C(=O)NCCCCN=C(N)N`, for which the fluorescence fold increase is 1.01 (inactive).

For the molecule `O=C(NC1CCCCC1)c1ccc2c(=O)n(CC3CCCO3)c(=O)[nH]c2c1` (stereo not given), the fluorescence fold increase was 2.11 (active). With `COc1ccc(CCNS(=O)(=O)c2ccc(F)cc2)cc1OC` the figure was 1.09 (inactive). `CSc1nc(N)c(C#N)c(-c2ccccc2Cl)c1C#N`: the fluorescence fold increase is 1.19 (inactive). For the molecule `CN1CCN(CCCNC(=O)c2cc3c(=O)oc4ccccc4c3s2)CC1`, the fluorescence fold increase was 1.53 (inactive). `O=C(Nc1c2c(nn1-c1ccc(F)cc1)CS(=O)C2)C12CC3CC(CC(C3)C1)C2` (stereo not given): the fluorescence fold increase was 1.05 (inactive). With `CCOC(=O)CCc1c(C)c2ccc(OCc3nn[nH]n3)c(C)c2oc1=O` the figure was 3.81 (active); with `O=C(NCCc1ccc2c(c1)OCCO2)c1cc2ccccc2o1`, 1.11 (inactive). With `C#CCNc1nc(C(C)C)nc2c1nnn2Cc1ccccc1F` the figure was 1.04 (inactive). As for `c1ccc(-n2ncc(-c3nn[nH]n3)n2)cc1`, the fluorescence fold increase is 1.08 (inactive). In the case of `CC1=Nn2c(nnc2-c2ccccc2)SC1`, the fluorescence fold increase is 1 (inactive). Turning to `CSCCC(NC(N)=O)C(=O)N(C)CC(=O)Nc1ccc(C)cc1` (stereo not given), the fluorescence fold increase was 0.91 (inactive).

With `CCOc1cc2c(cc1OCC)C(C(=O)O)C(c1ccc(OC)c(O)c1)N(C)C2=O` (stereo not given), the fluorescence fold increase was 1.02 (inactive). `COc1ccc(-c2nn3c(-c4ccccc4)nnc3s2)cc1OC`: the fluorescence fold increase was 1.69 (inactive). Regarding `c1ccc2cc3[nH]c(CN4CCCCC4)nc3cc2c1`, the fluorescence fold increase is 1.35 (inactive). Turning to `O=C(CSc1nnnn1C1CCCC1)Nc1ccc2c(c1)OCCO2`, the fluorescence fold increase was 1.11 (inactive).

As to `Cc1ccc2c(CSc3nncs3)cc(=O)oc2c1`, the fluorescence fold increase is 1.02 (inactive). In the case of `O=C(c1cccs1)N1CCN(C(=O)N2CCOCC2)CC1`, the fluorescence fold increase was 1.11 (inactive). Turning to `Cc1ccc2cc(C#N)c(SCC(=O)NCC3CCCO3)nc2c1C` (stereo not given), the fluorescence fold increase is 1.14 (inactive).

As for `CCCCc1nc2ccccc2c(NC(=O)CN2CCN(C)CC2)c1CCC`, the fluorescence fold increase was 1.08 (inactive).

As to `CC(C)Cn1c(N)c(C(=O)NCc2cccs2)c2nc3ccccc3nc21`, the fluorescence fold increase is 3.03 (active). `Cn1c(=O)c2c(nc(OCc3cccnc3)n2Cc2ccccc2)n(C)c1=O`: the fluorescence fold increase was 1.09 (inactive).

With `CN(C)CCCNC(=O)c1ccc2[nH]c3ccccc3c2c1`, the fluorescence fold increase is 3.36 (active). `COc1ccc2[nH]c3c(=O)n(Cc4ccco4)cnc3c2c1`: the fluorescence fold increase is 3.87 (active). With `Cc1cc(NC(=O)CSCc2nc(-c3cccc(Cl)c3)oc2C)no1` the figure was 1.06 (inactive); with `CCCCc1cc(=O)oc2cc(C)cc(OCc3nn[nH]n3)c12`, 3.84 (active).

Regarding `CC(=O)Nc1ccc(S(=O)(=O)Nc2ccc(N3CCOCC3)c(F)c2)cc1`, the fluorescence fold increase was 1.1 (inactive). As to `Cc1ccc(S(=O)(=O)C(C#N)c2nc3ccccc3nc2N2CCCC2)cc1C` (stereo not given), the fluorescence fold increase is 2.44 (active). Take `Cc1cc(C)c2c(c1)cc(C)c1nnc(SCC(=O)Nc3cc(C)on3)n12`: the fluorescence fold increase is 1.09 (inactive). Consider `CCOc1ccc(NC(=O)CCS(=O)(=O)c2cccc3nsnc23)cc1`, for which the fluorescence fold increase was 1.08 (inactive). Consider `Clc1ccc(Cc2nn3c(-c4ccncc4)nnc3s2)cc1`, for which the fluorescence fold increase was 1 (inactive). With `CCOC(=O)N1CCN(Cc2oc(CO)cc(=O)c2O)CC1` the figure was 1.04 (inactive). With `COc1ccc(CCn2c(-c3ccco3)nc3nc4ccccc4nc32)cc1OC`, the fluorescence fold increase is 1.07 (inactive). With `CCCCNc1nc2ccccc2nc1NS(=O)(=O)c1cccs1` the figure was 1.35 (inactive); with `C=CCn1c(N)c(S(=O)(=O)c2cccs2)c2nc3ccccc3nc21`, 3.9 (active). In the case of `Cc1cc(C)nc(NC(=O)C(C)N2C(=O)c3ccccc3C2=O)n1` (stereo not given), the fluorescence fold increase is 1.09 (inactive). On to `COc1ccc(-n2nnc3c(=O)n(CC(=O)N4CCC(Cc5ccccc5)CC4)cnc32)cc1`, for which the fluorescence fold increase is 1.08 (inactive).

Values taken from PubChem BioAssay AID709 (SRMLSC, 2007).
